# Data as given in PubChem BioAssay AID1259339 (Broad Institute, 2017).
# The source made the active and inactive calls.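 Rule for the calls: active = fitted AC50 no higher than ten times the top tested dose (cut at about 90 µM in these data); inconclusive = flat curve with 30 to 70% signal loss, or bad fit; inactive = AC50 beyond ten times the top dose.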
# Assay: TruHit bead signal quenchers or artefacts – biochemical, TruHit kit, artefact control, dose response (AID 1259339)
# Details: TruHit alphaLISA kit signal interference counterscreen; series mostly up to 80 µM
row,Compound,AC50
1,Cc1nc(C)c(C(=O)Nc2ncc([N+](=O)[O-])s2)o1,40.7 µM (active)
2,O=C(Cc1ccc(S(=O)(=O)N2CCOCC2)s1)Nc1nc2c(s1)CCCC2,29.2 µM (active)
3,N#CNc1nc(O)cc(=O)[nH]1,inactive
4,O=C(Nc1nc(-c2ccccn2)cs1)c1cccc(-n2cnnn2)c1,inactive
5,CCCc1oc(C(=O)O)cc1CN,inactive
6,NC(=O)C1(N2CCCCC2)CCN(c2ncc(NC(=O)c3ccccc3)cc2C(=O)O)CC1,inactive
7,c1coc(-c2cn3ccc4ccccc4c3n2)c1,81.7 µM (active)
8,O=C(Nc1nc(-c2ccco2)c(-c2ccco2)s1)C1CCC1,4.55 µM (active)
9,O=C(O)COc1ccc(-n2cccc2)cc1,inactive
10,Cc1cccc(Nc2nc(C(=O)Nc3cc(F)ccc3F)nc3ccccc23)c1,inactive
11,CCCN1CCCn2nc(CNC(=O)[C@@H](N)Cc3ccc(O)cc3)cc2C1,inactive
12,Cc1ccc(-c2nnc(-c3nc(Nc4nc5ccccc5s4)c4ccccc4n3)o2)cc1,inactive
13,C=CC(=O)N1CCCC2(CCN(CCN3CCCC3)C2=O)C1 (centres undefined),inactive
14,Cc1ccc(C(=O)Nc2cnc(N3CCC(C(N)=O)(N4CCCCC4)CC3)c(C(=O)O)c2)cc1,inactive
15,O=C(Nc1ccc2oc(-c3ccncc3)nc2c1)c1ccc2c(c1)OCCO2,inactive
16,NC(=O)C1(N2CCCCC2)CCN(c2ccc(NC(=O)c3ccccc3F)cc2C(=O)O)CC1,inactive
17,O=C(Nc1nccs1)c1cc(-c2ccccn2)nc2c(Cl)cccc12,2.07 µM (active)
18,CC1CCN(c2nc(-c3ccco3)c3c(c2C#N)CC(C)(C)OC3)CC1,33.5 µM (active)
19,COc1ccc(-c2nc(C)c(C(C)=O)n2O)cc1OC,inactive
